Bioassay records from PubChem BioAssay.
KDM4E inh – qHTS Assay for Inhibitors of Human Jumonji Domain Containing 2E (JMJD2E); actives 1.6% (n = 230,000); Lysine-specific demethylase 4E (Homo sapiens), B2RXH2; JMJD2E catalytic domain, FDH-coupled NADH fluorescence (FDH is formaldehyde dehydrogenase); Potency, µM (series often up to 57.1 µM), for the others: at the top dose activity change, negative = inhibition, usual class: inhibitors; AID 2147, 2009; active means well fitted inhibition curve with a large enough effect, not every such curve was filed as active; inconclusive means small, poorly fitted or top-dose-only effect, or another doubt; inactive means no such curve, though single readings can be large or run the other way;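 further: potency means the concentration at half of the fitted maximal effect; 0% = wells with enzyme and -100% = buffer wells without enzyme; nearly all actives have a fitted effect of over 50% in size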
BAZ2B block – qHTS Assay for Inhibitors of BAZ2B; Bromodomain adjacent to zinc finger domain protein 2B (Homo sapiens), Q9UIF8; AlphaScreen BAZ2B-H3K14Ac peptide displacement; Potency, µM (series often up to 114 µM), without a hit: at the highest dose activity change, negative = inhibition, actives largely listed as inhibitors; actives 4.4% (n = 360,000); further: potency means the concentration at half of the fitted maximal effect; on the % scale 0 is the no-effect control and ±100 the full control effect; nearly all actives have a fitted effect of over 60% in size
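In this displacement format the biotinylated H3(5-23) peptide acetylated at Lys14 serves as ligand at 50 nM, with BAZ2B at 50 nM in PBS pH 7.4 containing 0.01% Tween-20. Donor and acceptor beads are 10 ug/mL final.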
HP1b binding inh – HTS for Inhibitors of HP1-beta Chromodomain Interactions with Methylated Histone Tails; Chromobox protein homolog 1 (Homo sapiens), P83916; AlphaScreen HP1-beta / biotin-H3K9me3 peptide binding; Potency, µM (highest dose often 114 µM), inactives show at the top dose activity change, negative = inhibition, usual class: inhibitors; actives 0.56% (n = 390,000); AID 540317, 2011; further: potency means the concentration at half of the fitted maximal effect; nearly all actives have a fitted effect of over 70% in size
Target sequence (P83916 whole entry, looked up): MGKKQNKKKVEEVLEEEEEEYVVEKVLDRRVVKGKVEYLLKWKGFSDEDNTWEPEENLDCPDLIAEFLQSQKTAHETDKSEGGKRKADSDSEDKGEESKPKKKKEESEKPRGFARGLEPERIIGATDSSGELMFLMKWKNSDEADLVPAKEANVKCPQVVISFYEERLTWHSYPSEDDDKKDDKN
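HP1-beta protein (50 nM final) preincubated 30 min at room temperature with biotinylated H3(1-18)K9me3 peptide (50 nM) in PBS pH 7.4, 0.01% Tween-20, then compound added for 30 min. AlphaScreen streptavidin donor/nickel chelate acceptor beads (10 ug/mL final), 30 min dark, luminescence read.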
PI5P4K alpha inh – qHTS for Inhibitors of phosphatidylinositol 5-phosphate 4-kinase (PI5P4K) | actives 1.2% (n = 330,000) | AID 652105, 2013 | PI5P4Kalpha enzyme, ADP-Glo luminescence, 60 min; hits give low values | Phosphatidylinositol 5-phosphate 4-kinase type-2 alpha (Homo sapiens), P48426 | max response, %; active means max response of -50% or lower; inconclusive means between -30% and -50%; inactive means -30% or higher; further: value at the top dose of about 77 µM; on the % scale 0 is the no-effect control and ±100 the full control effect
Target sequence (P48426 whole entry, looked up): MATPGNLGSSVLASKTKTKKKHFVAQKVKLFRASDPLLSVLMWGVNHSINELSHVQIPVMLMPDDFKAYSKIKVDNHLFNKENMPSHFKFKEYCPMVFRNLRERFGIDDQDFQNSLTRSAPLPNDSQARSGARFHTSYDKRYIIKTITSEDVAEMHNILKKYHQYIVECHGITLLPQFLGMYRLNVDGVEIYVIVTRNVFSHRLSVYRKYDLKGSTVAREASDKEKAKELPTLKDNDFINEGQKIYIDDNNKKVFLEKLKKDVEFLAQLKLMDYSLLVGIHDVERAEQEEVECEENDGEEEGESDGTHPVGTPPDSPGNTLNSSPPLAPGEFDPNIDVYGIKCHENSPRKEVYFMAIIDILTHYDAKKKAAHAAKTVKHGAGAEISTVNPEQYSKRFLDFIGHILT
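ADP-Glo luminescence end-point read after a 60 min room-temperature kinase reaction of PI5P4Kalpha plus substrate, initiated with ATP at 5 microM final. Buffer: 0.038 M HEPES pH 7.4, EGTA, 0.1% CHAPS, 5% DMSO.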
JMJD2A Tudor inh – qHTS Assay for Inhibitors of JMJD2A-Tudor Domain | Potency, µM (highest dose often 114 µM), inactives show at the top dose activity change, negative = inhibition, hits mostly inhibitors | Lysine-specific demethylase 4A (Homo sapiens), O75164 | AlphaScreen JMJD2A-Tudor / H3K4me3 peptide binding | actives 4.4% (n = 390,000); further: potency means the concentration at half of the fitted maximal effect; on the % scale 0 is the no-effect control and ±100 the full control effect; nearly all actives have a fitted effect of over 50% in size
L3MBTL1 inh – qHTS Assay for the Inhibitors of L3MBTL1 | Lethal(3)malignant brain tumor-like protein 1 (Homo sapiens), Q9Y468 | AlphaScreen L3MBTL1–H3K9me1 peptide binding | Potency, µM (titrated, usually from 57.1 µM), without a hit: top-dose activity, negative = inhibition, usual class: inhibitors | actives 0.66% (n = 230,000) | AID 485360, 2010; further: potency means the concentration at half of the fitted maximal effect; on the % scale 0 is the no-effect control and ±100 the full control effect; nearly all actives have a fitted effect of over 60% in size
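L3MBTL1 (50 nM) pre-complexed 30 min with biotinylated H3(1-15)K9me1 peptide (75 nM), then compounds added for 30 min at room temperature; AlphaScreen streptavidin donor/nickel chelate acceptor beads (10 ug/mL final) read after 30 min dark incubation.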
* marks the source's active call; other numbers are inactive results; [ ] = dose if it differs, or a comment. Rows were chosen to be rich in hits. Some 5.7% of all compounds tested hit in one or more screens of this group. Unless noted, the call rests on the fitted dose curve; in most records, active means well fitted inhibition curve with a large enough effect; inconclusive means small, poorly fitted or top-dose-only effect; inactive means no such curve, though single readings can be large or run the other way.

`CCOc1ccc2c(c1)n(CO)c(=S)n2CO` gave KDM4E inh -5%, BAZ2B block 0%, HP1b binding inh 6%, PI5P4K alpha inh 0, JMJD2A Tudor inh 79µM* and L3MBTL1 inh 7%.
Screening Cc1nnc(NC(=O)C(C)Sc2nnc(-c3ccco3)n2C)s1 (configuration not stated) returned BAZ2B block 2%, HP1b binding inh -7%, PI5P4K alpha inh -4 and JMJD2A Tudor inh -15%.
Screening COc1ccccc1-c1cn[nH]c(=S)n1 returned KDM4E inh -26%, BAZ2B block -36%, HP1b binding inh inconclusive, PI5P4K alpha inh -70*, JMJD2A Tudor inh 50µM* and L3MBTL1 inh -11%.
CCOC(=O)c1[nH]c(CN2CCN(c3ccc(OC)cc3)CC2)c(C(=O)OCC)c1C was read as BAZ2B block 14µM*, HP1b binding inh 45µM*, PI5P4K alpha inh -2 and JMJD2A Tudor inh 50µM*.
`NC(=O)N/N=C/c1c(O)ccc2oc3c(c12)CCCC3` gave KDM4E inh 28µM*, BAZ2B block -15%, HP1b binding inh 27%, PI5P4K alpha inh -12 and JMJD2A Tudor inh -12%.
Screening CCC(=O)N1CCC(C)(C(=O)Nc2ccc3c(c2)OCCO3)C1 (configuration not stated) returned PI5P4K alpha inh -4.
For CCc1cccc(C)c1NC(=O)Cn1cnc2c1c(=O)n(C)c(=O)n2C the results were BAZ2B block 3%, HP1b binding inh 10% and JMJD2A Tudor inh -18%.
Cc1oc(C)c2c(=O)ccc3c(c12)OC(N)=C(C#N)C3c1ccc(F)cc1 (configuration not stated) was read as KDM4E inh inconclusive, BAZ2B block 56µM*, HP1b binding inh inconclusive, PI5P4K alpha inh inconclusive, JMJD2A Tudor inh -11%[11.4 µM] and L3MBTL1 inh 28µM*.
For Cc1nc(C)c(-c2csc(Nc3ccc(O)cc3C)n2)s1 the results were BAZ2B block -5%, HP1b binding inh 15%, PI5P4K alpha inh -3, JMJD2A Tudor inh -30% and L3MBTL1 inh 2%.
Cc1ccc(NC(=O)N/C=C/c2ccco2)cc1 was read as KDM4E inh inconclusive, BAZ2B block 79µM*, HP1b binding inh -11%, JMJD2A Tudor inh 50µM* and L3MBTL1 inh inconclusive.
COc1ccc(-n2c(O)c(/C=N/n3cnnc3)c3ccccc3c2=O)cc1 was read as KDM4E inh inconclusive, BAZ2B block 56µM*, HP1b binding inh 15%, PI5P4K alpha inh -11, JMJD2A Tudor inh 45µM* and L3MBTL1 inh -11%.
Screening COc1ccc(OC)c(CNC(=O)c2ccc3nc(C(C)C)oc3c2)c1 returned BAZ2B block -7%, HP1b binding inh 9%[57 µM] and JMJD2A Tudor inh -15%.
`N#Cc1ccc2c(=O)n(-c3ccccc3)sc2c1` gave PI5P4K alpha inh -85*.
For COc1ccc(NC(=O)C2CCCN(C(=O)c3cnn(-c4ccccc4)c3-n3cccc3)C2)cc1 (configuration not stated) the results were BAZ2B block -12%, HP1b binding inh 10% and JMJD2A Tudor inh -24%.
`Cc1ccc(N=Nc2c(C)[nH]n(-c3ccccc3)c2=O)c(C)c1` gave KDM4E inh -4%, BAZ2B block 13%, HP1b binding inh 22µM*, PI5P4K alpha inh inconclusive, JMJD2A Tudor inh 11µM* and L3MBTL1 inh 41%.
CCSc1nc2ccccc2c(OCc2ccccc2Cl)c1C(=O)OC was read as BAZ2B block 230%, HP1b binding inh 118% and JMJD2A Tudor inh 142%.
Cc1cc(NC(=O)c2cc(-c3ccccc3C)nc3ccccc23)no1 was read as KDM4E inh -4%, BAZ2B block -4%, HP1b binding inh 12%, PI5P4K alpha inh -12, JMJD2A Tudor inh -21% and L3MBTL1 inh -6%.
`CCC(CC)C(=O)N1CCc2cc(OC)c(OC)cc2C1COc1ccc(C(=O)OC)cc1` (configuration not stated) gave BAZ2B block -31%, HP1b binding inh 23% and JMJD2A Tudor inh -34%.
Cc1ccc(C(=O)NCCc2c[nH]c3ccccc23)c(C)c1 was read as BAZ2B block 50µM*, HP1b binding inh -8%, PI5P4K alpha inh 0 and JMJD2A Tudor inh -26%.
For Cc1ccc(N(CC(C)C)S(=O)(=O)c2nnc(NC(=O)c3cccs3)s2)cc1 the results were BAZ2B block 13%, HP1b binding inh 64% and JMJD2A Tudor inh 29%.
For CCN(CC)c1ccc(/C=C(\C#N)c2nc(-c3cccs3)c(NC(C)=O)s2)cc1 the results were KDM4E inh -6%, BAZ2B block 20µM* and L3MBTL1 inh inconclusive.
Screening O=C1C2CC=C(Cl)CC2C(=O)N1CCCCCCN1C(=O)C2CC=C(Cl)CC2C1=O (configuration not stated) returned KDM4E inh -11%, BAZ2B block 45µM*, HP1b binding inh inconclusive and JMJD2A Tudor inh 45µM*.
Cc1cccc(N2CC(c3nc4ccc(C)cc4[nH]3)CC2=O)c1 (configuration not stated) was read as BAZ2B block -2%, HP1b binding inh 15% and JMJD2A Tudor inh -15%.
Screening COc1ccc(C2Nc3ccccc3C(=O)N2CC(C)(C)C)cc1COc1ccc(NC(C)=O)cc1 (configuration not stated) returned JMJD2A Tudor inh 56µM*.
`Cn1nnc2c(N3CCN(c4ccc(F)cc4)CC3)ncnc21` gave BAZ2B block -13%, HP1b binding inh 12% and JMJD2A Tudor inh 40µM*.
Screening COc1ccc(C2C(C(=O)c3ccco3)=C(O)C(=O)N2c2nnc(C)s2)cc1 (configuration not stated) returned KDM4E inh -11%, BAZ2B block 50µM*, HP1b binding inh 15%, PI5P4K alpha inh -11, JMJD2A Tudor inh -13% and L3MBTL1 inh -4%.
For CC1(C)C/C(=N\NC(=S)Nc2ccccc2F)c2cc(O)ccc2O1 the results were KDM4E inh inconclusive, BAZ2B block inconclusive, HP1b binding inh 7.9µM*, PI5P4K alpha inh -12, JMJD2A Tudor inh 18µM* and L3MBTL1 inh -23%.
O=C(CSc1nc2c([nH]c3ccccc32)c(=O)n1-c1ccc(F)cc1)NC1CCCCC1 was read as BAZ2B block 1%, HP1b binding inh 24%[57 µM] and JMJD2A Tudor inh -23%.
